Measurements as given in PubChem BioAssay (NCATS).
Inconclusive results are not listed. Calls of active or inactive are those of the source. The call rests on the fitted dose curve; in most records, active means well fitted curve in the direction sought with a large enough effect; inconclusive means small, poorly fitted or top-dose-only effect, or another doubt; inactive means no such curve, though single readings can be large; an effect the other way counts as inactive or inconclusive.

Tests used:
[1] = Cellular Toxicity (caspase-3) Mesangial (AID 660); conditions: mesangial cells, normalized: DMSO 0%, 100 µM tamoxifen 100%; at 91.7 µM (top of the series);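 further: combined caspase 3 and 7 activity read by Caspase-Glo luminescence; cells exposed to compound for 16 h before the caspase read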
Procedure, shortened: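 AC50 values come from Hill-equation fits of caspase 3/7 activation, measured as Caspase-Glo luminescence in human glomerular mesangial cells exposed to compound for 16 h at 37 °C; 100% set by 100 uM tamoxifen.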

[2] = Cellular Toxicity (caspase-3) SK-N-SH (AID 661);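 further: 0% = DMSO basal and 100% = 10 µM staurosporine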
Procedure, shortened: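 Apoptosis readout in SK-N-SH neuroblastoma: Caspase-Glo 3/7 luminescence following 16 hr treatment in complete culture medium. Normalization used DMSO and 10 uM staurosporine controls.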

[3] = Cellular Toxicity (caspase-3) H-4-II-E (AID 663); conditions: H-4-II-E rat hepatoma, scaled: DMSO 0%, 100 µM tamoxifen 100%; at 92.2 µM (top of the series)
Procedure, shortened: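 H-4-II-E rat hepatoma, 1500 cells/well, 5 hr settle at 37 °C; compound 16 hr, 37 °C, complete medium; Caspase-Glo 3/7, 20 min RT; luminescence. DMSO = 0%, 100 uM tamoxifen = 100%; Hill-equation AC50.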

[4] = Cellular Toxicity (caspase-3) Hek293 (AID 664); conditions: HEK293 caspase-3 activation, DMSO = 0%, 100 µM tamoxifen = 100%; at 92.2 µM (top of the series);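 further: cells exposed to compound for 16 h at 37 °C before readout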
Procedure, shortened: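 Apoptosis readout: Caspase-Glo 3/7 signal in human HEK293 cells following 16-hour compound incubation. Responses scaled between DMSO baseline and 100 uM tamoxifen.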

[5] = Cellular Toxicity (caspase-3) N2a (AID 665);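 further: compound exposure lasted 16 h at 37 °C before readout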
Procedure, shortened: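 Concentration-response qHTS: compound-induced caspase-3/7 luminescence in N2a cells (16 h, 37 °C), relative to DMSO and 10 uM staurosporine controls; AC50 obtained using the standard Hill equation.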

[6] = Cellular Toxicity (caspase-3) NIH 3T3 (AID 666);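 further: 0% = DMSO basal and 100% = 100 µM tamoxifen stimulation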
Procedure, shortened: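 Activity: caspase-3/7 induction, NIH 3T3 cells, 16 hr treatment at 37°C, luminescent Caspase-Glo detection; AC50 via Hill equation.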

[7] = Cellular Toxicity (caspase-3) Renal Proximal Tubule (AID 667); conditions: Potency: caspase-3 activation;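 further: cells exposed to compound for 16 hours at 37 °C before detection; 0% = DMSO basal and 100% = 10 µM staurosporine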
Procedure, shortened: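 Luminescent caspase 3/7 signal from peptide-aminoluciferin cleavage measures apoptosis in freshly isolated rat kidney proximal tubule cells after 16 h compound exposure. Concentration-response data are normalized to DMSO and 10 uM staurosporine, and AC50 values come from Hill equation fits.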

[8] = target: Cytochrome P450 3A4 (Homo sapiens) (UniProt P08684); experiment: qHTS Assay for Inhibitors and Substrates of Cytochrome P450 3A4 (AID 884); further: on the % scale 0 is the no-effect control and ±100 the full control effect; nearly all actives have a fitted effect of over 50% in size
Sequence of Cytochrome P450 3A4 (Homo sapiens) (P08684 whole entry, looked up): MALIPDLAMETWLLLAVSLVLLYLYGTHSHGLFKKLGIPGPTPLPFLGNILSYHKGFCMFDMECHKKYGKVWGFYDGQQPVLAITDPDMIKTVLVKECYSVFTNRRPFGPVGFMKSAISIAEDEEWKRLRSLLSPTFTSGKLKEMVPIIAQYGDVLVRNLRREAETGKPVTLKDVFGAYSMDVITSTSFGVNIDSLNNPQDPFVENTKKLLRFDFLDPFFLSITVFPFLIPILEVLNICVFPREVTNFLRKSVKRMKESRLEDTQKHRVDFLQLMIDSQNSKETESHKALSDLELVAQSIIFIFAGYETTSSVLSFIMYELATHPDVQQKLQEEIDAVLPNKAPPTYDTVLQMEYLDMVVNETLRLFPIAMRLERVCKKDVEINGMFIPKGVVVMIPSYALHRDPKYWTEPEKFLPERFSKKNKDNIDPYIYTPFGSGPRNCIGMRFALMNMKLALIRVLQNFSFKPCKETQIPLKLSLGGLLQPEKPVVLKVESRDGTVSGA
Procedure, shortened: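 Luminescent readout of luciferin produced by CYP3A4 (20 nM) dealkylation of Luciferin-PPXE, 25 uM (its KM). NADPH-driven reaction ran 60 min at RT after 10 min compound preincubation; data scaled to 57 uM ketoconazole as 100% inhibition.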

[9] = MultiTox-Fluor Cytotoxicity Assay - LYMP1-001 - Dead Cells (AID 946);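 further: 0% = DMSO and 100% = tetraoctylammonium bromide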
Procedure, shortened: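 In this qHTS, 15 uM tetraoctylammonium bromide defined 100% and DMSO defined basal activity. Lymphoblastoid cells (LYMP1-001, 2500 per well) received compound for 16 hr at 37 C before a fluorogenic dead-cell substrate readout at 485/520 nm.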

[10] = MultiTox-Fluor Cytotoxicity Assay - LYMP1-001 - Live Cells (AID 947);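 further: 0% = DMSO only and full inhibition = tetraoctylammonium bromide control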
[11] = Cell Viability - LYMP1-002 - Assay at 16 hr (AID 948);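 further: 0% = DMSO alone and full effect = 92 µM tetraoctylammonium bromide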
Procedure, shortened: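 LYMP1-002 human lymphoblastoid cells, 2500/well; 5 hr 37 C; cpd 16 hr 37 C; CellTiter-Glo 30 min RT; luminescence (ATP). Concentration-response, Hill-fit AC50. Pos ctrl tetraoctylammonium bromide.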

[12] = MultiTox-Fluor Cytotoxicity Assay - LYMP1-002 - Live Cells (AID 955); further: on the % scale 0 is the no-effect control and ±100 the full control effect
Procedure, shortened: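 In this qHTS viability format, lymphoblastoid cells (LYMP1-002, human) received compound for 16 hr at 37 C. Fluorogenic GF-AFC cleavage by viable cells was detected at 405/510 nm after 1 h at room temperature.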

[13] = MultiTox-Fluor Cytotoxicity Assay - LYMP1-002 - Dead Cells (AID 960);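 further: 0% = DMSO and 100% = tetraoctylammonium bromide; nearly all actives have a fitted effect of over 60% in size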
Procedure, shortened: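 Concentration-dependent increases in membrane-leaked protease activity are quantified in LYMP1-002 cells after 16 hr treatment; values are normalized against DMSO and tetraoctylammonium bromide (15 uM) controls and AC50 derived by Hill modeling.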

[14] = MultiTox-Fluor Cytotoxicity Assay - LYMP1-003 - Dead Cells (AID 961);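 further: 0% = DMSO and 100% = tetraoctylammonium bromide; nearly all actives have a fitted effect of over 70% in size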
Procedure, shortened: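 Acute toxicity is scored as increased dead-cell protease activity in human lymphoblastoid LYMP1-003 cells after 16 h compound exposure in complete culture medium. Activity is normalized to DMSO basal and 15 uM tetraoctylammonium bromide as full response.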

[15] = MultiTox-Fluor Cytotoxicity Assay - LYMP1-003 - Live Cells (AID 962);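 further: 0% = DMSO only and full loss = 92 µM tetraoctylammonium bromide; cytotoxic hits lower the live-cell protease signal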
Procedure, shortened: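 Human lymphoblastoid line LYMP1-003 in complete culture medium, treated 16 hr with titrated compounds. Viable cells quantified via cell-permeant GF-AFC substrate fluorescence; AC50 derived by Hill fitting.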

[16] = Cell Viability - LYMP1-003 - Assay at 24 hr (AID 963);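 further: plate controls were DMSO only for no effect and tetraoctylammonium bromide positive control for full effect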
Procedure, shortened: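 The lymphoblastoid line was treated with titrated compounds for 24 hours, and viable cell number estimated from luciferase-based ATP luminescence.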

[17] = Cell Viability - LYMP1-003 - Assay at 40 hr (AID 964); further: on the % scale 0 is the no-effect control and ±100 the full control effect; nearly all actives have a fitted effect of over 60% in size
Procedure, shortened: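 Acute toxicity is scored as a concentration-dependent loss of intracellular ATP in LYMP1-003 cells (2500/well, complete medium) after 40 hr at 37 C, measured by CellTiter-Glo luminescence; AC50 values derive from standard Hill modelling.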

[18] = Cell Viability - LYMP2-003 (AID 965);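 further: cells exposed to compounds for 24 h before reading; 0% = DMSO only and full effect = 92 µM tetraoctylammonium bromide; nearly all actives have a fitted effect of over 50% in size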
Procedure, shortened: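 CellTiter-Glo luminescence (cellular ATP) after 24 h compound exposure at 37 C in complete medium; 2500 cells/well, 5 h settling beforehand. Concentration-response fitted to standard Hill equation for AC50. Tetraoctylammonium bromide served as positive control.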

[19] = Cell Viability - LYMP2-004 (AID 966);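 further: plate controls were DMSO only for no effect and tetraoctylammonium bromide control for full effect; nearly all actives have a fitted effect of over 65% in size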
Procedure, shortened: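 Viable-cell number estimated from ATP luminescence (CellTiter-Glo) in 2500 human lymphoblastoid cells/well after 24 hr at 37 C with compound. AC50 fitted to the standard Hill equation.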

[20] = Cell Viability - LYMP2-001 (AID 921);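 further: 0% = DMSO only and full inhibition = tetraoctylammonium bromide control wells; nearly all actives have a fitted effect of over 70% in size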
Procedure, shortened: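 CellTiter-Glo luminescence (intracellular ATP) after 24 hr compound exposure at 37 C, 2500 lymphoblastoid cells/well in complete medium. AC50 fitted with standard Hill equation; tetraoctylammonium bromide positive control.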

NC(=O)c1cccc([N+](=O)[O-])c1
inactive: caspase-3 activation [1] 0.906% | outcome [2] | caspase-3 activation [3] -1.74% | caspase-3 activation [4] 2% | outcome [5] | outcome [6] | Potency [7] | Potency [8] | outcome [9] | outcome [10] | outcome [11] | outcome [12] | outcome [13] | Potency [14] | Potency [15] | Potency [16] | Potency [17] | Potency [18] | Potency [19]

CCOC(C)(C)C
inactive: caspase-3 activation [1] -0.979% | outcome [2] | caspase-3 activation [3] -0.707% | caspase-3 activation [4] 1.78% | outcome [5] | outcome [6] | Potency [7] | Potency [8] | Potency [20] | outcome [9] | outcome [11] | outcome [12] | outcome [13] | Potency [14] | Potency [15] | Potency [16] | Potency [17] | Potency [18] | Potency [19]

O=C1OC(=O)c2c(Br)c(Br)c(Br)c(Br)c21
inactive: caspase-3 activation [1] 0.186% | outcome [2] | caspase-3 activation [3] 0.557% | caspase-3 activation [4] 1.35% | outcome [5] | outcome [6] | Potency [7] | Potency [8] | outcome [9] | outcome [10] | outcome [11] | outcome [12] | outcome [13] | Potency [14] | Potency [15] | Potency [16] | Potency [17] | Potency [18] | Potency [19]

CC(C)CCOC(=O)/C=C/c1ccccc1
inactive: caspase-3 activation [1] 0.297% | outcome [2] | caspase-3 activation [3] 1.34% | caspase-3 activation [4] 1.37% | outcome [5] | outcome [6] | Potency [7] | Potency [8] | outcome [9] | outcome [10] | outcome [11] | outcome [12] | outcome [13] | Potency [14] | Potency [15] | Potency [16] | Potency [17] | Potency [18] | Potency [19]

CC(=O)Nc1cccc(N)c1
inactive: caspase-3 activation [1] 0.0656% | outcome [2] | caspase-3 activation [3] 0.403% | caspase-3 activation [4] 0.134% | outcome [5] | outcome [6] | Potency [7] | Potency [8] | Potency [20] | outcome [9] | outcome [11] | outcome [12] | outcome [13] | Potency [14] | Potency [15] | Potency [16] | Potency [17] | Potency [18] | Potency [19]

CCOCC(=O)O
inactive: caspase-3 activation [1] 1.49% | outcome [2] | caspase-3 activation [3] 0.681% | caspase-3 activation [4] 1% | outcome [5] | outcome [6] | Potency [7] | Potency [8] | Potency [20] | outcome [9] | outcome [11] | outcome [12] | outcome [13] | Potency [14] | Potency [15] | Potency [16] | Potency [17] | Potency [18] | Potency [19]

CCC(C)(C)OC
inactive: caspase-3 activation [1] -0.415% | outcome [2] | caspase-3 activation [3] 0.321% | caspase-3 activation [4] -1.93% | outcome [5] | outcome [6] | Potency [7] | Potency [8] | outcome [9] | outcome [10] | outcome [11] | outcome [12] | outcome [13] | Potency [14] | Potency [15] | Potency [16] | Potency [17] | Potency [18]

Nc1ccccc1[N+](=O)[O-]
inactive: caspase-3 activation [1] -0.609% | outcome [2] | caspase-3 activation [3] 1.23% | caspase-3 activation [4] -2.96% | outcome [5] | outcome [6] | Potency [7] | Potency [8] | Potency [20] | outcome [9] | outcome [11] | outcome [12] | outcome [13] | Potency [14] | Potency [15] | Potency [16] | Potency [17] | Potency [18] | Potency [19]

O=C(O)c1ccc(CO)o1
inactive: caspase-3 activation [1] -0.701% | outcome [2] | caspase-3 activation [3] 0.706% | caspase-3 activation [4] -0.635% | outcome [5] | outcome [6] | Potency [7] | Potency [8] | outcome [9] | outcome [10] | outcome [11] | outcome [12] | outcome [13] | Potency [14] | Potency [15] | Potency [16] | Potency [17] | Potency [18] | Potency [19]

Nc1ccc(F)cc1F
inactive: caspase-3 activation [1] -0.571% | outcome [2] | caspase-3 activation [3] -0.359% | caspase-3 activation [4] 0.487% | outcome [5] | outcome [6] | Potency [7] | Potency [8] | Potency [20] | outcome [9] | outcome [11] | outcome [12] | Potency [14] | Potency [15] | Potency [16] | Potency [17] | Potency [18] | Potency [19]

Cc1ccc(CO)cc1
inactive: caspase-3 activation [1] -1.48% | outcome [2] | caspase-3 activation [3] 0.0936% | caspase-3 activation [4] 0.73% | outcome [5] | outcome [6] | Potency [7] | Potency [8] | Potency [20] | outcome [9] | outcome [11] | outcome [12] | outcome [13] | Potency [14] | Potency [15] | Potency [16] | Potency [17] | Potency [18] | Potency [19]

C=CCCC
inactive: caspase-3 activation [1] -0.34% | outcome [2] | caspase-3 activation [3] 1.14% | caspase-3 activation [4] -1.75% | outcome [5] | outcome [6] | Potency [7] | Potency [8] | Potency [20] | outcome [9] | outcome [11] | outcome [12] | outcome [13] | Potency [14] | Potency [15] | Potency [16] | Potency [17] | Potency [18] | Potency [19]

O=Cc1ccc(Cl)cc1
inactive: caspase-3 activation [1] 0.65% | outcome [2] | caspase-3 activation [3] 0.113% | caspase-3 activation [4] 2% | outcome [5] | outcome [6] | Potency [7] | Potency [8] | outcome [9] | outcome [10] | outcome [11] | outcome [12] | outcome [13] | Potency [14] | Potency [15] | Potency [16] | Potency [17] | Potency [18]

CCC1CO1 (stereo unspecified)
inactive: caspase-3 activation [1] 0.872% | outcome [2] | caspase-3 activation [3] 2.93% | caspase-3 activation [4] -0.425% | outcome [5] | outcome [6] | Potency [7] | Potency [8] | Potency [20] | outcome [9] | outcome [11] | outcome [12] | Potency [15] | Potency [16] | Potency [17] | Potency [18] | Potency [19]
